# Results taken from PubChem BioAssay AID588852 (The Scripps Research Institute Molecular Screening Center, 2011).
# Out of some 360,000 compounds screened, about 4,600 (1.3%) were called active. The sample as a whole holds a higher share of actives than the screen did. Values without a mark were called inactive.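 How the source made its calls: active means percent inhibition above its own plate's cutoff, namely the mean of that plate's compound wells plus 3 SD; inactive means the rest.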
# Molecular target: Muscarinic acetylcholine receptor M1 (Homo sapiens) (UniProt P11229)
# Sequence (P11229 whole entry, looked up): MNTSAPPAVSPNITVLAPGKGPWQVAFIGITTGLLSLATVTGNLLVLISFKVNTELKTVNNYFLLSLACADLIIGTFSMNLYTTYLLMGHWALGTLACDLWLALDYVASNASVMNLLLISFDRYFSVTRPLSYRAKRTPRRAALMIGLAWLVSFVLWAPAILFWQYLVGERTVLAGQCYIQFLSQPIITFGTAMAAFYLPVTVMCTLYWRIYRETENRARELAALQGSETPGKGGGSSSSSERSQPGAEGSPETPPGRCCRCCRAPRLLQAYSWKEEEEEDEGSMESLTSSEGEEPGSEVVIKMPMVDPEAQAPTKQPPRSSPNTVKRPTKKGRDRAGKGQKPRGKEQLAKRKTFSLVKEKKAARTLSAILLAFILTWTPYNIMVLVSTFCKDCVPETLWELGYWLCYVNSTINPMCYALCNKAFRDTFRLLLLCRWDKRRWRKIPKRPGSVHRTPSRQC
# Experiment: CHRM1 blockers of acetylcholine calcium response – CHO-K1 cells, Fluo-8 calcium fluorescence, 1536-well, primary screen (AID 588852);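 further: peak over basal fluorescence ratio during 140 s after agonist addition; 0% = ACh EC80 plus DMSO and 100% = DMSO alone without agonist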
# Conditions: CHO-K1 hM1, Fluo-8 calcium fluorescence, ACh EC80 antagonist; at 3 µM; hits give high values
row,SMILES,inhibition
1,c1ccc(CCN2CCC3(CC2)OCCO3)cc1,-10%
2,Cc1ccc2c(c1)C1CN(C)CCC1N2C(=O)Cn1nnc(-c2ccccc2F)n1 (stereo not given),5.84%
3,COc1cccc(C(=O)N2C[C@H]3C[C@@H](C2)c2cccc(=O)n2C3)c1,-17.6%
4,CSc1ccc(C(=O)C2CCCN(Cc3ccn[nH]3)C2)cc1 (stereo not given),62.7% (active)
5,O=C(N/N=C/c1c(O)n(C2CC2)c(=S)[nH]c1=O)c1ccccc1,-8.31%
6,Cc1cc(=O)oc2c(C)c(OCC(=O)N3CCN(Cc4ccc5c(c4)OCO5)CC3)ccc12,-1.03%
7,Cc1ccsc1C(=O)C1CCCN(Cc2ccc(O)cc2)C1 (stereo not given),7.02%
8,C=CCN1C(=O)NC(=O)/C(=C/c2ccc(OCC(=O)Nc3ccc(C)cc3)cc2)C1=O,-8.3%
9,O=C(c1cc2nc(-c3ccccc3)cc(-c3ccccc3)n2n1)N1CCC2(CC1)OCCO2,-31%
10,CC(=NCc1ccc2c(c1)OCO2)c1c(O)[nH]c(=O)[nH]c1=O,-24.2%
11,O=C(NC1CCCCC1)N1Cc2cc(N3CCCCC3)ccc2-n2nncc2C1,6.05%
12,CCN(CC)P(=O)(Oc1cccc(C)c1)N(CC)CC,-22.1%
13,c1ccc(C(CN2CCCCC2)c2ccccc2)cc1,50% (active)
14,O=C(OCCN1CCOCC1)C1(c2ccccc2)CCCC1,35.5% (active)
15,CCOC(=O)C1(Cc2ccc(Cl)cc2)CCN(C(C)CCn2cccn2)CC1 (stereo not given),22.2%
16,COc1ccc(-c2nc(CS(=O)CC(=O)N3CCC4(CC3)OCCO4)c(C)o2)cc1 (stereo not given),-12.6%
17,O=C(Cc1ccccc1)N1CCN(C2CCCCCC2)CC1,-0.63%
18,CC(C(=O)Nc1ccc(Cl)cc1Cl)N1CC=C(c2ccccc2)CC1 (stereo not given),18.7%
19,Clc1ccc2nc3c(c(-c4ccccc4)c2c1)CNCC3,5.52%
20,CCOc1ccc(CN(CCCl)CCCl)cc1C(=O)OC,-7.91%
21,O=C(Nc1cccc(OC(=O)N2CCCCC2)c1)N1CCOCC1,12.4%
22,Cc1ccc(CN2CCCC(C(=O)c3ccc4c(c3)OCO4)C2)cc1C (stereo not given),84.4% (active)

row,SMILES,inhibition
1,COC1C(O)C(C)OC(OC2CCC3(C=O)C(CCC4C3CCC3(C)C(C5=CC(=O)OC5)CCC43O)C2)C1O (stereo not given),-8.54%
2,O=c1[nH]c2ccccc2n1C1CCN(C(c2ccccc2)c2nnnn2Cc2ccccc2)CC1 (stereo not given),-3.28%
3,Cc1nn(Cc2ccccc2Cl)c(Cl)c1C(=O)OC(C(=O)NC(N)=O)C(C)C (stereo not given),-7.79%
4,NC(=O)Nc1cccc(C(F)(F)F)c1,-7.02%
5,COC(=O)CN1C(=O)C2(C(C(=O)OC)=C(N)Oc3ccccc32)C2=C1CC(C)(C)CC2=O (stereo not given),-6.88%
6,COc1cc(C(=O)N2Cc3ccc(Br)cc3-n3nncc3C2)cc(OC)c1OC,1.07%
7,COC(=O)C1=C(c2ccccc2)C[C@@H]2CC[C@H]1N2C(=O)N1CCCCC1,-1.18%
8,CCCCCCCCCCCCn1ccc(=N)cc1,89.2% (active)
9,S=C(NCCc1ccccc1)N1Cc2cc(N3CCOCC3)ccc2-n2nncc2C1,-7.43%
10,Cc1cc(OCc2cc(C(=O)O)oc2C)c2c3c(c(=O)oc2c1)CCCC3,-3.16%
11,COc1cccc(C(c2nnnn2-c2ccc3c(c2)OCCO3)N2CCC3(CC2)C(=O)NCN3c2ccccc2)c1OC (stereo not given),-16.2%
12,CSCCC(c1nnnn1C(C)(C)C)N1CCC(n2c(=O)[nH]c3ccccc32)CC1 (stereo not given),-5.89%
13,COc1ccc(-n2nnnc2C(c2cccc3ccccc23)N2CCC(n3c(=O)[nH]c4ccccc43)CC2)cc1 (stereo not given),103% (active)
14,Cn1c(O)c(C(=Nc2ccc(F)cc2)c2ccccc2)c(=O)n(C)c1=O,-7.87%
15,COc1ccc(C(=O)C2CCCN(Cc3ccc(C)s3)C2)cc1OC (stereo not given),52.6% (active)
16,CSc1nc2ccc(C)cc2c(=O)n1-c1cccnc1,-6.09%
17,CC(C)Nc1nc(Cl)nc(NC(C)C)n1,-4.88%
18,CCCCC(=O)N/N=C/c1c(O)n(CC)c(=S)n(CC)c1=O,-7.53%
19,CC(C)(C)[C@]1(O)C[C@@H]2OC(=O)C[C@@]23C(=O)O[C@@H]2OC(=O)[C@H](O)[C@]213,-3.8%
20,CCCC[N+]1(C)C2CC(OC(=O)C(CO)c3ccccc3)CC1C1OC12 (stereo not given),85.3% (active)
21,CC1(C)C(c2ccccc2)=NC(c2cccnc2)=[N+]1[O-],-21%
22,CCOP(=O)(OCC)C(NC(=O)NC)C(N)=O (stereo not given),-7.67%

row,SMILES,inhibition
1,COC(=O)C1=C(c2ccccc2OCc2ccccc2)C[C@@H]2CC[C@H]1N2C(=O)NCc1ccc(OC)cc1,18.3%
2,CCOC(=O)CNC(=O)N1Cc2cc(N3CCCCC3)ccc2-n2nncc2C1,-0.57%
3,COC(=O)C1=C(c2cccc(OCc3ccccc3)c2)C[C@@H]2CC[C@H]1N2C(=O)NNCc1ccccc1,18.8%
4,CC(=O)NCC1=C(c2ccc3ccccc3c2)C[C@@H]2CC[C@H]1N2Cc1ccco1,-9.51%
5,CCOc1cccc(=NC2CCCCC2)c2c(C)[nH]c(C)c12,-4.64%
6,CCOC(=O)C1(c2ccccc2)CCN(CC(O)c2ccc(NC(C)=O)cc2)CC1 (stereo not given),-8.72%
7,COc1cccc(CN2CCCC(C(=O)c3ccccc3SC)C2)c1O (stereo not given),23.3%
8,CC[N+]1(C)CCCC(OC(=O)C(O)(c2ccccc2)c2ccccc2)C1 (stereo not given),97.3% (active)
9,CC1CCCCN1Cc1cccnc1 (stereo not given),3.5%
10,O=C(COc1ccc2ccccc2c1)N1CCN(Cc2ccncc2)CC1,14.5%
11,CC12CCC3C(CCC4CC(=O)CCC43C)C1CC(=NO)C2=O (stereo not given),-2.57%
12,OC(CNC1CCCCC1)c1ccccc1 (stereo not given),-2.05%
13,COC(=O)C1=C(c2ccc(-c3ccccc3)c(F)c2)C[C@@H]2CC[C@H]1N2C(=O)NCc1ccc(F)cc1,1.14%
14,CC(C)Oc1cccc(C(=O)C2CCCN(C3CCOCC3)C2)c1 (stereo not given),62.5% (active)
15,CC(CC(C#N)(c1ccccc1)c1ccccc1)N1CCCCC1 (stereo not given),75.2% (active)
16,O=c1[nH]c2ccccc2n1C1CCN(C(c2ccnc3ccccc23)c2nnnn2Cc2ccccc2)CC1 (stereo not given),4.78%
17,CC1CCCN1CCC(C(N)=O)(c1ccccc1)c1ccccc1 (stereo not given),98.5% (active)
18,CCn1cc(CN2CCCC(C(=O)c3cccc(C(F)(F)F)c3)C2)cn1 (stereo not given),30.8%
19,COC(=O)C(c1ccccc1)N1CCCCCC1 (stereo not given),-0.1%
20,COc1ccc(C2NCc3ccc4c(c3-n3cccc32)OCO4)cc1OC (stereo not given),-9.71%
21,CCOC(=O)C1SC2(C(F)(F)C(F)F)CC1(O)c1c(c(OC)c3occc3c1OC)O2 (stereo not given),46.3% (active)
